Laboratory results as given in PubChem BioAssay (NCI).
Compounds without any hit were thinned out: in the full panel of roughly 83,000, 20% have a hit.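 Assay: single dose, 48 h. Readout: percent growth (0 = no net growth; negative = cell death). Active: <10.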 Values without a mark were called inactive. Active and inactive are the calls of the source.

system: PC-3 prostate; experiment: NCI-60 one-dose screen, 48 h (100 = growth as untreated, 0 = no growth, -100 = all killed); conditions: 10 µM unless noted

With `S=c1sc2c(Cl)nc(-c3cccnc3)nc2n1-c1ccccc1` the growth was 1.75% (active).
`C=C(C)[C@@H]1CC[C@]2(CO)CC[C@]3(C)[C@H](CC[C@@H]4[C@@]5(C)CC[C@H](NCO)C(C)(C)[C@@H]5CC[C@]43C)[C@@H]12` was tested, and the growth was -3.03% (active).
In the case of `CCN(C)S(=O)(=O)Nc1cccc(Nc2ncnc3cc(NC(=O)CCl)ccc23)c1Cl`, the growth is reported as 0.153% (active).
`COc1cc(OC)c(NC(=O)c2cc3ccccc3cc2O)cc1Cl` was tested, and the growth was -0.247% (active).
In the case of `CC(C)c1ccc(C(=O)Nc2sc3c(c2C(N)=O)CCC(=O)C3)cc1`, the growth is reported as -44.7% (active).
`CCC(=C(c1ccc(OCCN2CCCCC2)cc1)c1ccc(OCCN2CCCCC2)cc1)c1ccc(Cl)cc1` was tested, and the growth was -81.2% (active).

Going from `CN(C)Cc1ccc(O)c(C(=O)O)c1` to `CN(C)c1ccc(C(=O)OCCCCCCl)cc1`, the growth falls from 105% to 87.1%.

First: CCCn1cc2c(=O)nc3sc(Cc4ccccc4)c(C)n3c2n1
Second: COc1c(C(=O)Nc2ccc(C)c(Br)c2)ccc2ccccc12
The growth of the first is higher: 98.5% for the first, 87.7% for the second.

First: CN(/C(N)=N/N=C/c1c2ccccc2cc2ccccc12)C1CCCCC1
Second: CCN1C(=S)N(c2ccccc2)C2NC(=S)N(/N=C/C=C/c3ccccc3OC)C21 (stereo not given)
The growth of the first is higher: 36.7% for the first, 30.1% for the second.

Compared with `CC(=O)n1nc(C(=O)OC(C)(C)c2ccccc2)c2ccccc21`, `C#CCOC(=O)/C=C/c1cn(-c2ccccc2)nc1-c1ccc(OC)cc1` is lower in growth: 92.3% for the first, 83.4% for the second.

First: CS(=O)(=O)c1ccc(-c2cnn3ccc(-c4cccc(S(=O)(=O)C5CC5)c4)nc23)cc1
Second: Nc1[nH]n2cc(-c3ccccc3)nc2c1N=Nc1ccc(S(N)(=O)=O)cc1
The growth of the first is higher: 40.3% for the first, 32.4% for the second.

Going from `COc1ccc(/C=C(\C#N)n2nnc3ccc(Cl)cc32)cc1` to `COc1ccc(-c2nc3c(ncc4ccc(=O)[nH]c43)s2)cc1`, the growth rises from 63.7% to 83.4%.

Going from `Oc1c(Br)cc(Br)c2ccc(Cn3cc(-c4ccc(C(F)(F)F)cc4)nn3)nc12` to `Cc1cn(-c2cc(NC(=O)c3cccc(C#Cc4cccc5[nH]nc(N)c45)c3)cc(C(F)(F)F)c2)cn1`, the growth falls from 77.6% to 20.9%.

First: Cc1sc2nc(NCCc3c[nH]c4ccc(Cl)cc34)[nH]c(=O)c2c1C
Second: Nc1nc2ccccc2c2c1S(=O)(=O)c1ccc(Cl)cc1C2=O
The growth of the first is higher: 29.2% for the first, 16.5% for the second.

Going from `Cn1c(I)c(C#CCO[Si](C)(C)C(C)(C)C)c(=O)[nH]c1=O` to `Cc1[nH]c(=O)[nH]c(=O)c1Br`, the growth rises from 96.5% to 97.9%.

Going from `CCOC(=O)C/C(=N\Nc1cc(=O)[nH]c2ccc(Br)cc12)C(=O)OCC` to `COc1ccc(/C=C/C(=O)c2cc3c(N)c(C(=O)Nc4cccc5ccccc45)sc3nc2C)cc1`, the growth falls from 87.4% to 75.6%.

Compared with `CS(=O)(=O)Nc1cc(-c2ccc3ncnc(Nc4ccc5c(cnn5Cc5ccc(F)cc5)c4)c3c2)cnc1Cl`, `Clc1cccc(Nc2ncnc3ccc(-c4cnc5[nH]ccc5c4)cc23)c1` is higher in growth: 38.2% for the first, 70.5% for the second.

Going from `CCCCNC(=O)Oc1ccc(/C(=C(/C)Cc2ccc(OC)cc2)c2ccc(OCCN(CC)CC)cc2)cc1` to `CCCCNC(=O)Oc1ccc(/C(=C(/C)Cc2ccc(OC)cc2)c2ccc(OCCN3CCCC3)cc2)cc1`, the growth falls from 62.1% to 60.7%.

Going from `O=C(Nc1nc2ccccc2s1)c1ccc(F)cc1` to `O=C1/C(=C/c2ccccc2Br)COc2ccc(O)cc21`, the growth falls from 96.6% to 60.7%.

Compared with `Cn1ccnc1C(=O)/C=C/c1ccc(CC(=O)Nc2cc(C(F)(F)F)cc(C(F)(F)F)c2)cc1`, `Cc1cn(-c2cc(NC(=O)c3cncc(C#Cc4cnc(N)c5ncccc45)c3)cc(C(F)(F)F)c2)cn1` is higher in growth: 55.9% for the first, 84.7% for the second.

Going from `c1ccc(-c2oc(-c3ccccc3)c(CN3CCCCC3)c2CN2CCCCC2)cc1` to `COc1ccc(C/C(C)=C(\c2ccc(Cl)cc2)c2ccc(OCCN3CCCCC3)cc2)cc1`, the growth rises from 19.6% to 94.6%.

Compared with `C=C(C)[C@@H]1CC[C@]2(C(=O)N3CCOCC3)CC[C@]3(C)[C@H](CC[C@@H]4[C@@]5(C)C/C(=C/c6ccncc6)C(=O)C(C)(C)[C@@H]5CC[C@]43C)[C@@H]12`, `COC(=O)[C@]1(C)CCC[C@]2(C)[C@H]3C[C@H]4C(C(C)C)=C[C@]3(CC[C@H]21)[C@@H]1C(=O)CC[C@H](OCCC#N)[C@@H]14` is higher in growth: 25.2% for the first, 34.5% for the second.

Compared with `O=C1C(Cl)=C(Nc2ccc(S(=O)(=O)N3CCOCC3)cc2)C(=O)c2ccccc21`, `COc1cc2c(cc1OC)C(C)N(S(N)(=O)=O)CC2` (stereo not given) is higher in growth: 46% for the first, 89% for the second.
